Test results taken from PubChem BioAssay (Tox21).
Results filed as inconclusive are left out. The source made the active and inactive calls. Unless noted, calls come from the whole dose curve.

Legend:
[1] = qHTS assay to identify small molecule agonists of the vitamin D receptor (VDR) signaling pathway - cell viability counter screen (AID 743224; active = well fitted curve in the direction sought with a large enough effect in the repeat runs; an effect the other way counts as inactive or inconclusive; note: series mostly up to about 63 µM; % is set by controls: 0 for no effect and ±100 for the full control effect; nearly all actives have a fitted effect of over 50% in size)
Summary of the method: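 Viability is measured in the same wells as the VDR-bla reporter assay: after 16 h compound treatment and 2 h substrate loading, CellTiter-Glo is added and luminescence read 30 min later.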

[2] = qHTS assay to identify small molecule antagonists of the vitamin D receptor (VDR) signaling pathway - cell viability counter screen (AID 743225; active = well fitted curve in the direction sought with a large enough effect in the repeat runs; an effect the other way counts as inactive or inconclusive; note: % is set by controls: 0 for no effect and ±100 for the full control effect; nearly all actives have a fitted effect of over 50% in size)
Summary of the method: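 VDR-bla HEK 293T cells, 4 h pre-incubation at 37C, then compound plus 1-alpha,25-dihydroxyvitamin D3 (3 nM final) for 16 h. After the beta-lactamase FRET read, CellTiter-Glo was added to the same wells; luminescence after 30 min at room temperature.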

[3] = qHTS assay to identify small molecule agonists of the NFkB signaling pathway (AID 1159509; active = well fitted curve in the direction sought with a large enough effect in the signal ratio in the repeat runs, not every such curve was filed as active; the % refers to the signal ratio; note: series mostly up to about 61 µM; % is set by controls: 0 for no effect and ±100 for the full control effect)
Summary of the method: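 After overnight attachment, reporter cells received test compounds, DMSO or positive controls and were incubated 5 hr at 37 C. FRET substrate was then added for 1.5 hr at room temperature before dual-emission fluorescence reading.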

[4] = qHTS assay to identify small molecule agonists of the NFkB signaling pathway - cell viability counter screen (AID 1159515); note: series mostly up to about 61 µM; % is set by controls: 0 for no effect and ±100 for the full control effect; nearly all actives have a fitted effect of over 55% in size
Summary of the method: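 Multiplexed viability readout: after the 5 hr compound exposure and 1.5 hr FRET substrate step, CellTiter-Glo reagent went into the same NFkB-bla ME-180 wells; ATP luminescence was measured after 30 min at room temperature.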

[5] = qHTS assay to identify small molecule agonists of the endoplasmic reticulum stress response signaling pathway (AID 1159516; active = well fitted activation curve with a large enough effect in the signal ratio in the repeat runs, not every such curve was filed as active; the % refers to the signal ratio; note: % is set by controls: 0 for no effect and ±100 for the full control effect)
Summary of the method: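 Tox21 10K library screened in quantitative HTS format on ESRE-bla HeLa cells, a beta-lactamase reporter under ER stress response element control; 5 hr treatment, FRET read.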

[6] = qHTS assay to identify small molecule agonists of the endoplasmic reticulum stress response signaling pathway - cell viability counter screen (AID 1159517); note: series mostly up to about 61 µM; % is set by controls: 0 for no effect and ±100 for the full control effect; nearly all actives have a fitted effect of over 50% in size
Summary of the method: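 Counter-screen wells were identical to the reporter wells. Cells were plated at 1,500 per well and dosed for 5 hr, then read for luminescence 30 min after CellTiter-Glo addition.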

[7] = qHTS assay to identify small molecule antagonists of the retinoid-related orphan receptor gamma (ROR-gamma) signaling pathway - cell viability counter screen (AID 1159520; active = well fitted curve in the direction sought with a large enough effect in the repeat runs; an effect the other way counts as inactive or inconclusive; note: % is set by controls: 0 for no effect and ±100 for the full control effect; nearly all actives have a fitted effect of over 50% in size)
Summary of the method: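 Tet-on ROR gamma CHO cells were given compounds for 2 hr, then doxycycline hyclate at 1 uM final, and incubated 16 hr at 37 C. Viability was measured as ATP content by CellTiter-Glo luminescence.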

[8] = qHTS assay to identify small molecule agonists of the AP-1 signaling pathway - cell viability counter screen (AID 1159525); note: nearly all actives have a fitted effect of over 55% in size
Summary of the method: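 AP-1-bla ME-180 cells in Opti-MEM with 0.5% dialyzed FBS, compound exposure 5 h at 37 C in 15-point titration. Viability read in the same wells as ATP content by CellTiter-Glo luminescence, normalised to tetra-n-octylammonium bromide and DMSO controls.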

[9] = qHTS assay to identify small molecule agonists of the AP-1 signaling pathway (AID 1159526); note: % is set by controls: 0 for no effect and ±100 for the full control effect
[10] = target: Nuclear receptor ROR-gamma (Homo sapiens) (UniProt P51449); test: qHTS assay to identify small molecule antagonists of the retinoid-related orphan receptor gamma (ROR-gamma) signaling pathway (AID 1159521; active = well fitted curve in the direction sought with a large enough effect in the repeat runs; an effect the other way counts as inactive or inconclusive)
Summary of the method: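 Tet-on RORγ CHO cells carrying a ROR response element–luciferase reporter were pretreated with compounds for 2 h, then induced with 1 uM (final) doxycycline hyclate for 16 h at 37 C. Antagonism was read as decreased ONE-Glo luminescence.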

C=COCCOCCOC=C
inactive: outcome [1] | outcome [2] | outcome [3] | outcome [4] | outcome [5] | outcome [6] | outcome [7] | outcome [8] | outcome [9]

O=S(=O)(O)CCO
inactive: outcome [1] | outcome [2] | outcome [3] | outcome [4] | outcome [5] | outcome [6] | outcome [10] | outcome [8] | outcome [9]

CCCCCN(CCCOC)C(=O)C(CCC(=O)O)NC(=O)c1ccc(Cl)c(Cl)c1 (configuration not stated)
inactive: outcome [1] | outcome [2] | outcome [3] | outcome [4] | outcome [5] | outcome [6] | outcome [10] | outcome [8] | outcome [9]

C=CCOc1c(Br)cc(C(C)(C)c2cc(Br)c(OCC=C)c(Br)c2)cc1Br
inactive: outcome [2] | outcome [3] | outcome [4] | outcome [5] | outcome [6] | outcome [7] | outcome [8] | outcome [9]

CC(=O)Nc1ccc(C)cc1
inactive: outcome [1] | outcome [3] | outcome [4] | outcome [5] | outcome [6] | outcome [10] | outcome [8] | outcome [9]

COCC(=O)Nc1c(I)c(C(=O)NCC(O)CO)c(I)c(C(=O)N(C)CC(O)CO)c1I (configuration not stated)
inactive: outcome [1] | outcome [2] | outcome [3] | outcome [4] | outcome [5] | outcome [6] | outcome [10] | outcome [8] | outcome [9]

O=C(O)CCNC(=O)c1ccccc1
inactive: outcome [3] | outcome [4] | outcome [5] | outcome [6] | outcome [10] | outcome [8] | outcome [9]

Cc1ccccc1N1CCN(CCc2nnc3n2CCCC3)CC1
inactive: outcome [2] | outcome [3] | outcome [4] | outcome [5] | outcome [6] | outcome [10] | outcome [8] | outcome [9]

CN[C@@H]1[C@@H](O)[C@@H](O[C@@H]2[C@H](O)[C@H](O[C@H]3OC(CN)=CC[C@H]3N)[C@@H](N)C[C@H]2N)OCC1(C)O (some centres not stated)
inactive: outcome [1] | outcome [2] | outcome [3] | outcome [4] | outcome [5] | outcome [6] | outcome [10] | outcome [8] | outcome [9]

CCCCCC1CCCC(=O)O1 (configuration not stated)
inactive: outcome [1] | outcome [2] | outcome [3] | outcome [4] | outcome [5] | outcome [6] | outcome [10] | outcome [8] | outcome [9]

CC(=O)OC[C@H]1O[C@@H](OC(C)=O)[C@H](OC(C)=O)[C@@H]1OC(C)=O
inactive: outcome [1] | outcome [2] | outcome [3] | outcome [4] | outcome [5] | outcome [6] | outcome [7] | outcome [8] | outcome [9]

CC(C)CCC(=O)CCC(C)C
inactive: outcome [1] | outcome [2] | outcome [3] | outcome [4] | outcome [5] | outcome [6] | outcome [10] | outcome [8] | outcome [9]

c1ccccc1
inactive: outcome [1] | outcome [2] | outcome [3] | outcome [4] | outcome [5] | outcome [6] | outcome [8] | outcome [9]

CCCCCC(=O)OCC
inactive: outcome [2] | outcome [3] | outcome [4] | outcome [5] | outcome [6] | outcome [10] | outcome [8] | outcome [9]

CCOC(=O)CCc1ccccc1
inactive: outcome [1] | outcome [2] | outcome [3] | outcome [4] | outcome [5] | outcome [6] | outcome [8] | outcome [9]

CCCCCCCCCOCC1CO1 (configuration not stated)
inactive: outcome [1] | outcome [2] | outcome [3] | outcome [4] | outcome [5] | outcome [6] | outcome [10] | outcome [8] | outcome [9]

Cc1cccc(Nc2ccncc2S(=O)(=O)NC(=O)NC(C)C)c1
inactive: outcome [1] | outcome [2] | outcome [3] | outcome [4] | outcome [5] | outcome [6] | outcome [10] | outcome [8] | outcome [9]

COc1cc2c3cc1Oc1cc(ccc1O)C[C@@H]1c4c(cc(OC)c(O)c4Oc4ccc(cc4)C[C@@H]3N(C)CC2)CC[N+]1(C)C
inactive: outcome [2] | outcome [3] | outcome [4] | outcome [5] | outcome [6] | outcome [10] | outcome [8] | outcome [9]

C=CCOCC(O)CCl (configuration not stated)
inactive: outcome [1] | outcome [2] | outcome [3] | outcome [4] | outcome [5] | outcome [6] | outcome [10] | outcome [8] | outcome [9]

O=C(O)C(=O)Nc1cccc(-c2nn[nH]n2)c1
inactive: outcome [1] | outcome [2] | outcome [3] | outcome [4] | outcome [5] | outcome [6] | outcome [10] | outcome [8] | outcome [9]

Nc1cc(S(=O)(=O)O)ccc1S(=O)(=O)O
inactive: outcome [1] | outcome [2] | outcome [3] | outcome [4] | outcome [5] | outcome [6] | outcome [7] | outcome [8] | outcome [9]

COc1ccc(OC)c(NC(=O)CC(C)=O)c1
inactive: outcome [1] | outcome [2] | outcome [3] | outcome [4] | outcome [5] | outcome [6] | outcome [7] | outcome [8] | outcome [9]

O=c1[nH]c(=O)c2ccccc2o1
inactive: outcome [1] | outcome [2] | outcome [3] | outcome [4] | outcome [5] | outcome [6] | outcome [10] | outcome [8] | outcome [9]

NC(Cc1c[nH]c2ccccc12)C(=O)O (configuration not stated)
inactive: outcome [1] | outcome [2] | outcome [3] | outcome [4] | outcome [5] | outcome [6] | outcome [10] | outcome [8] | outcome [9]

CCCCCCCCCCCCOC(C)=O
inactive: outcome [1] | outcome [2] | outcome [3] | outcome [4] | outcome [5] | outcome [6] | outcome [8] | outcome [9]

CCC(CO)CO
inactive: outcome [1] | outcome [2] | outcome [3] | outcome [4] | outcome [5] | outcome [6] | outcome [8] | outcome [9]

Cc1nc([N+](=O)[O-])cn1-c1ccc([N+](=O)[O-])cc1
inactive: outcome [1] | outcome [2] | outcome [3] | outcome [4] | outcome [5] | outcome [6] | outcome [10] | outcome [8] | outcome [9]

CC1CCC(C(C)(C)S)C(=O)C1 (configuration not stated)
inactive: outcome [1] | outcome [2] | outcome [3] | outcome [4] | outcome [5] | outcome [6] | outcome [10] | outcome [8] | outcome [9]

O=C1c2ccccc2-c2ccccc21
inactive: outcome [1] | outcome [2] | outcome [3] | outcome [4] | outcome [5] | outcome [6] | outcome [10] | outcome [8] | outcome [9]

CCc1nccnc1C
inactive: outcome [1] | outcome [2] | outcome [3] | outcome [4] | outcome [5] | outcome [6] | outcome [10] | outcome [8] | outcome [9]

O=C(O)Cc1cccc(-c2cc(CCCCCCc3ccc(O[C@H]4O[C@H](CO)[C@@H](O)[C@H](O)[C@@H]4O)c(-c4cccc(CC(=O)O)c4)c3)ccc2O[C@H]2O[C@H](CO)[C@@H](O)[C@H](O)[C@@H]2O)c1
inactive: activity change, negative = cytotoxicity [1] -3.17% [at 0.55 µM] | viability change, negative = cytotoxic [2] 5.12% [at 0.628 µM] | activity, negative = cytotoxic [4] 0.959% [at 0.628 µM] | activation [5] 1.35% [at 0.628 µM] | activity change, negative = cytotoxicity [6] 4.41% [at 0.628 µM] | activity, negative = cytotoxicity [7] 0.991% [at 0.349 µM] | viability change, negative = cytotoxic [8] 1.08% [at 0.29 µM] | activation [9] -4.69% [at 0.29 µM]

CC(C)COC(=O)/C=C/c1ccccc1
inactive: outcome [1] | outcome [2] | outcome [5] | outcome [6] | outcome [10] | outcome [8] | outcome [9]

CC(C)COC(=O)CC(C(=O)OCC(C)C)S(=O)(=O)O (configuration not stated)
inactive: outcome [1] | outcome [2] | outcome [4] | outcome [5] | outcome [6] | outcome [7] | outcome [8] | outcome [9]
